Assay results taken from article PMC4336329 (PLoS ONE, 2015).
The whole screen tested about 310,000 compounds, of which about 14,000 (4.5%) showed an effect of 50% or more. Effects have a minus sign here. This is one part of a sample in which strong results are shown more often than they occur.

Molecular target: human ether-à-go-go-related gene (hERG) potassium channel (human, UniProt Q12809)
Experiment: primary screen, population patch clamp on CHO cells stably expressing hERG; higher = less effect of the substance
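Note: peak tail current of the secondary pulse compared with the same well before compound.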

Chain of human ether-à-go-go-related gene (hERG) potassium channel (Q12809 whole entry, looked up): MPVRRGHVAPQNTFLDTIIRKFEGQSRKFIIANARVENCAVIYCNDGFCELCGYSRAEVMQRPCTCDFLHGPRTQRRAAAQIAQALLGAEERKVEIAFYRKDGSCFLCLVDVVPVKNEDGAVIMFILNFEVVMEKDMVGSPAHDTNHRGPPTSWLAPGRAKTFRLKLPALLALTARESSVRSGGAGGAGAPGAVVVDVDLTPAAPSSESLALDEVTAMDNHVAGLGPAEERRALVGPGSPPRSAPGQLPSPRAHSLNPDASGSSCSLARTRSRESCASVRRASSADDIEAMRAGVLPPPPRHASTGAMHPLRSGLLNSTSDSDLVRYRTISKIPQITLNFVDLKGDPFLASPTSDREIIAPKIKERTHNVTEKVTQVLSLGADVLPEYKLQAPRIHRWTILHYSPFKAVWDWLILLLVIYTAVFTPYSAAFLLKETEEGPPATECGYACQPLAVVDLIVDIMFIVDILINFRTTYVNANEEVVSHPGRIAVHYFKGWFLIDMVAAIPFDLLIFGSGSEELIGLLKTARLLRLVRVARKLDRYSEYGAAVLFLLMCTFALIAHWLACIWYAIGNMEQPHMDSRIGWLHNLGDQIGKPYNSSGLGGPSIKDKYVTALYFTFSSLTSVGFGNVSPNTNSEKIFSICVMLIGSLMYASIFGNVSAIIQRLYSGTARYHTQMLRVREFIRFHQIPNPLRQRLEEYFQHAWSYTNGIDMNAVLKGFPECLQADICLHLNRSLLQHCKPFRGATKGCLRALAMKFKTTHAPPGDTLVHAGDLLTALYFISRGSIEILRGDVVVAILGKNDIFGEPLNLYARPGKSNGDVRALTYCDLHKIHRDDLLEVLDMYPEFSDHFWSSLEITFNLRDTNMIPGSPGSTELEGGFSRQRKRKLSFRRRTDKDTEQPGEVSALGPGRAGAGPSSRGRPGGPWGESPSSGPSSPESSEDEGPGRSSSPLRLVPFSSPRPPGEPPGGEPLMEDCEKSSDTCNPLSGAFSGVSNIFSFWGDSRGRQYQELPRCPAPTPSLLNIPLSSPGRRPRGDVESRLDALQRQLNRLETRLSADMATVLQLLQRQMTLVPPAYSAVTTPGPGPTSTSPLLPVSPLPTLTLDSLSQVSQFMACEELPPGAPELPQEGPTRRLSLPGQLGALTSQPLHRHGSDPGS

SMILES	hERG current change (%, negative = inhibition) at 10uM [%]
CC(=O)c1ccc(OCC(O)CN2CCN(c3ccc(F)cc3)CC2)cc1.Cl (stereo not shown)	-67.4
Cc1ccc(S(=O)(=O)N2CCCCC2)cc1NC(=O)Cn1c(=O)cnc2ccccc21	9.61
CCCCN(CCCC)CCNC(=O)CN1C(=O)CSc2ccc(S(=O)(=O)N3CCOCC3)cc21	-38.8
O=C(NC1CCCN(Cc2ccc(Cl)cc2)C1)C1CCC1 (stereo not shown)	-13.6
Cc1nc2ccccn2c1C(=O)NNC(=O)Nc1cccc(C(F)(F)F)c1	-11
CN(CCO)CC(O)CN(c1ccccc1)c1ccccc1.Cl (stereo not shown)	-52.1
c1ccc(CC2CCN(C3=Nc4cccc5cccc3c45)CC2)cc1	-80
CCc1ccc(C(=O)COC(=O)CNC(=O)c2ccco2)cc1	-18.2
CCN1CCN(C2CCCCC2NS(=O)(=O)c2ccccc2)CC1 (stereo not shown)	11.7
CCCN(CC(=O)Nc1cccc(Br)c1)CC(=O)Nc1ccc(F)c(F)c1F	-10.1
CCOc1ccc(C(=O)NCC(=O)OCc2cc([N+](=O)[O-])cc3c2OCOC3)cc1OCC	-12
NC(=O)C1CCN(CC(=O)Nc2ccccc2N2CCOCC2)CC1	3.15
Cc1ccc(Sc2ccc(C(=O)N3CCOCC3)cc2[N+](=O)[O-])cc1	-32.3
COc1ccc(CCn2c(=O)[nH]c3cc(C(=O)NCCCN4CCOCC4)ccc3c2=O)cc1OC	28.6
CCc1ccc(C(=O)COC(=O)CNC(=O)COc2ccccc2)cc1	-57.4
Cc1ccc(-c2csc(NC(=O)c3cc([N+](=O)[O-])ccc3N3CCOCC3)n2)cc1	15.4
O=C(COc1ccc(Cl)cc1)NC1CC1	5.47
COc1cccc(C(C(=O)NC2CCCC2)N(Cc2cccnc2)C(=O)Cc2cccs2)c1 (stereo not shown)	-5.67
CCC(C)Nc1nc(-c2cccc(OC)c2O)nc2ccccc12 (stereo not shown)	-5.73
CC1(C)C(=O)OC(c2ccc([N+](=O)[O-])cc2)C(C)(C)C1=O (stereo not shown)	18.4
CN1C(=O)C(CC(=O)Nc2ccc(F)cc2)N(CCCc2ccccc2)C1=S (stereo not shown)	0.0595
OCCC1CN(Cc2cccc(OC3CCCC3)c2)CCN1Cc1ccsc1 (stereo not shown)	-70
CCOC(=O)C1(CC2CCCCO2)CCN(Cc2cc3ccccc3[nH]2)CC1 (stereo not shown)	-46.1
COC(=O)[C@@]12CCCN1[C@H](c1ccc(-c3ccccc3)cc1)[C@H]1C(=O)N(C)C(=O)[C@H]12.O=C(O)C(F)(F)F	-14.2
COc1cccc2c1OCC(CN1CCN(Cc3ccccc3F)C(CCO)C1)=C2 (stereo not shown)	-19.3
CCCOC(=O)c1ccc(OCC(O)CN2CCN(C(=O)c3ccccc3)CC2)cc1.Cl (stereo not shown)	-73.7
O=C(CN1CCOCC1)Nc1c2c(nc3ccccc13)N(Cc1ccccc1)CC2.O=C(O)C(=O)O	-68.9
CCOC(=O)C1CCN(C(=O)CCNS(=O)(=O)c2ccc3c(c2)CCN3C(=O)CC)CC1	7.82

SMILES	hERG current change (%, negative = inhibition) at 10uM [%]
O=C(O)/C=C/C(=O)c1ccc(O)cc1	2.05
O=C(CNS(=O)(=O)c1ccccc1)NCC(=O)OCc1ccc(Cl)cc1	13.7
O=c1[nH]c2cc3c(cc2cc1CN(CCO)S(=O)(=O)c1ccccc1)OCCO3	-19
CC(=O)Nc1ccc(NC(=O)CSc2nnnn2C2CCCCC2)cc1	-8.79
FC(F)(F)c1nnc2c(Sc3ccccc3)nc3ccc(Cl)cc3n12	12.2
CCCn1c(N2CCN(C(=O)N3CCCCC3)CC2)nc2ccccc21.Cl	-20.4
Cc1c(CC(=O)O)c(=O)oc2cc(OCc3nn[nH]n3)ccc12	-0.585
CCNc1nc(SCC(=O)Nc2ccc(Cl)c(Cl)c2)nc(N(C)C)n1	14.8
CC(C)(C)OC(=O)N1CCC(Cc2cc(-c3ccccc3)no2)(C(=O)O)CC1	12.1
CCCC[N+]12CCC(CC1)C(=C(c1ccccc1)c1ccccc1)C2.[Br-]	-72.4
COc1ccc(/C=N/NC(=O)c2ccccc2F)cc1CN1CCN(c2ccc(F)cc2)CC1	-76.2
O=C(NNC(=O)c1ccc(Cl)c([N+](=O)[O-])c1)c1ccncc1	13.2
COc1ccc(NC(=S)N2CCN(C/C=C/c3ccccc3)CC2)cc1	-24.1
O=c1c2ccccc2ncn1-c1ccc(Br)cc1[N+](=O)[O-]	-61.4
CC(=O)c1ccc(NS(=O)(=O)c2ccc3c(c2)N(C)CCO3)cc1	11.6
CCCCCC(=O)Nc1ccccc1N1CCN(c2ccccc2)CC1	-0.752
Cn1nc(C(=O)N2CCN(c3ccc(Cl)cc3)CC2)c2c1-c1ccccc1S(=O)(=O)C2	-51.2
CCOc1ccc(C(=O)N/N=C(\c2ccccc2)c2ccccn2)cc1	-27
COC(=O)CSc1nnc(-c2ccc(NS(=O)(=O)c3ccccc3)cc2)o1	9.9
CCn1c(COc2ccccc2C)nnc1SCC(=O)O	16.3
N=c1c(S(=O)(=O)c2ccccc2)cc2c(=O)n3ccccc3nc2n1CC1CCCO1 (stereo not shown)	-34
CCOc1ccccc1OCCN1CCCC1	9.51
CCOC(=O)c1cnc2c(cnn2C)c1Oc1ccc(OC)cc1	-43
O=C(CCN1CCOCC1)N1CCc2c([nH]c3ccccc23)C1c1cccc(Cl)c1 (stereo not shown)	-70.5
CCOC(=O)C1(Cc2ccccc2C)CCCN(S(C)(=O)=O)C1 (stereo not shown)	16.5
COCCN1C(=O)N[C@@H](c2ccccc2)[C@@H](C(=O)OC)[C@H]1C	2.28
O=C1N(Cc2cccc(Cl)c2)C[C@@H]2C[C@@H](c3ccco3)N3CCC[C@@]123	-25.9
